The record followed here is PubChem BioAssay (NCI).

The panel holds about 83,000 compounds, 20% with a hit somewhere; the sample as a whole holds those more often.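 Negative percent growth values reflect cell death: -40 means 40% of the cells present at the start died, and -100 means all died.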 A number with no mark means an inactive call. Activity calls are given as the source filed them. How the source made its calls: active means growth percent below 10; inactive means the rest.

Test systems include HCT-15 colon; HT29 colon; SNB-75 CNS; SNB-19 CNS; U251 CNS; PC-3 prostate; SK-MEL-5 melanoma; UACC-62 melanoma; LOX IMVI melanoma; SK-MEL-28 melanoma; SK-MEL-2 melanoma; SN12C renal; UO-31 renal; TK-10 renal; ACHN renal; CAKI-1 renal; CCRF-CEM leukemia; MOLT-4 leukemia; A498 renal.
Assay in all cases: NCI-60 one-dose screen, 48 h (100 = growth as untreated, 0 = no growth, -100 = all killed)
Conditions in all cases: 10 µM unless noted

`CC(C)CCN(CCCNc1c2c(nc3ccccc13)CCCC2)CCC(C)C`: the growth with HCT-15 colon is 72.9%; in the assay on HT29 colon it was 46.3%; with SNB-75 CNS, 76.8%; in the assay with SNB-19 CNS, 87.2%; in the assay on U251 CNS, 65.1%; in the assay on PC-3 prostate, 73.6%. Also, the growth in the assay on SK-MEL-5 melanoma was 83.1%; in the assay with UACC-62 melanoma it was 97.2%; in the assay on LOX IMVI melanoma, 76.4%; in the assay on SK-MEL-28 melanoma, 86.2%; in the assay with SK-MEL-2 melanoma it was 109%; in the assay on SN12C renal, 89.7%. The growth in the assay with UO-31 renal is 56.5%; in the assay on TK-10 renal, 93.8%; in the assay on ACHN renal, 98%; in the assay on CAKI-1 renal, 76.5%; with CCRF-CEM leukemia, 74.3%; in the assay on MOLT-4 leukemia, 70.7%.

For the molecule `O=c1c2cccc3c(Nc4ccc(F)cc4)ccc(c32)c2nc3ccccc3n12`, the growth in the assay on HCT-15 colon is 71.1%; with HT29 colon it was 92.6%; in the assay on SNB-75 CNS it was 70.8%; in the assay with SNB-19 CNS, 77.6%; with U251 CNS, 92%; with PC-3 prostate, 77.2%. The growth is 70.4% with SK-MEL-5 melanoma; 67.8% in the assay on UACC-62 melanoma; 83.6% in the assay on LOX IMVI melanoma; 103% in the assay on SK-MEL-28 melanoma; 103% in the assay with SK-MEL-2 melanoma; 87.8% in the assay on SN12C renal. Besides, the growth in the assay on UO-31 renal was 49.2%; with TK-10 renal, 75.3%; in the assay with ACHN renal, 87.9%; in the assay with CAKI-1 renal, 79.9%; with CCRF-CEM leukemia, 94.1%; with MOLT-4 leukemia, 89.9%.

Consider `COc1ccc(C(=O)/C=C/c2cc(C(=O)c3cc(OC)c(OC)c(OC)c3)ccc2OC)cc1`, for which the growth in the assay with HCT-15 colon was 29.2%; in the assay on HT29 colon it was 27.7%; with SNB-75 CNS, 66.7%; with SNB-19 CNS, 53.6%; in the assay on U251 CNS, 52.4%; in the assay with PC-3 prostate it was 44.5%. For the same molecule, the growth with SK-MEL-5 melanoma is 54.4%; in the assay on UACC-62 melanoma, 33.1%; in the assay on LOX IMVI melanoma, 27.4%; in the assay on SK-MEL-28 melanoma it was 35.1%; in the assay with SK-MEL-2 melanoma, 60.8%; in the assay on SN12C renal, 68.8%. Further, the growth with UO-31 renal is 53.7%; in the assay with TK-10 renal, 107%; in the assay with ACHN renal, 41%; with A498 renal, 93.1%; with CCRF-CEM leukemia it was 5.61% (active); in the assay with MOLT-4 leukemia, 10.5%.

As for `CCOC(=O)c1ccccc1NC(c1ccccc1)c1ccc2cccnc2c1O` (stereo not given), the growth with HCT-15 colon is 23%; in the assay on HT29 colon, 39.4%; in the assay with SNB-75 CNS, 52.7%; in the assay on SNB-19 CNS, 30.9%; in the assay on U251 CNS, 17.7%; in the assay with PC-3 prostate, 25.4%. In addition, the growth is 4.23% (active) in the assay on SK-MEL-5 melanoma; 12.8% in the assay on UACC-62 melanoma; 11.9% in the assay on LOX IMVI melanoma; 50.9% with SK-MEL-2 melanoma; 35.2% in the assay with SN12C renal; 21% in the assay on UO-31 renal. Moreover, the growth was 37.3% with TK-10 renal; 14.4% in the assay with ACHN renal; 15.9% in the assay with CAKI-1 renal; 38.4% in the assay on A498 renal; 9.7% (active) in the assay on CCRF-CEM leukemia; 12.6% with MOLT-4 leukemia.

As for `CCC(C)NCC(=O)O` (stereo not given), the growth with HCT-15 colon is 88.5%; in the assay on HT29 colon it was 78.8%; in the assay on SNB-75 CNS it was 90.9%; in the assay on SNB-19 CNS it was 107%; with U251 CNS, 98.7%; in the assay with PC-3 prostate, 102%. Also, the growth with SK-MEL-5 melanoma is 97.5%; with UACC-62 melanoma, 108%; in the assay with LOX IMVI melanoma, 109%; in the assay with SK-MEL-2 melanoma it was 85.6%; in the assay with SN12C renal, 110%; in the assay with UO-31 renal, 98.4%. Besides, the growth in the assay with TK-10 renal is 107%; with ACHN renal it was 97.7%; in the assay with CAKI-1 renal, 97.7%; with A498 renal it was 107%; with MOLT-4 leukemia, 106%.

Take `COc1ccccc1CNCCCN1C(=O)c2ccc3c4c(ccc(c24)C1=O)C(=O)N(CCCNCCCCNCCCCN)C3=O`: the growth is 30.6% with HCT-15 colon; 1.62% (active) with HT29 colon; -37.8% (active) with SNB-75 CNS; 4.86% (active) in the assay with SNB-19 CNS; 0.458% (active) in the assay with U251 CNS; -12.5% (active) with PC-3 prostate. Moreover, the growth in the assay on SK-MEL-5 melanoma was -85% (active); in the assay on UACC-62 melanoma, -75% (active); in the assay on LOX IMVI melanoma, -3.52% (active); with SK-MEL-28 melanoma, -13.9% (active); in the assay on SK-MEL-2 melanoma, -55.8% (active); in the assay with SN12C renal, 6.05% (active). For the same molecule, the growth with UO-31 renal is 8.57% (active); with ACHN renal, 17.2%; with CAKI-1 renal it was 64%; in the assay on A498 renal, 9.03% (active); in the assay with CCRF-CEM leukemia, 13.8%; in the assay with MOLT-4 leukemia it was 11.3%.

For the molecule `Nc1c(C(=O)Nc2ccccc2)sc2nc3c(cc12)CN(Cc1ccccc1)CC3`, the growth in the assay with HCT-15 colon is 73.3%; with HT29 colon it was 78.8%; with SNB-75 CNS it was -46.2% (active); in the assay with SNB-19 CNS, 76.1%; in the assay with U251 CNS it was 75%; in the assay with PC-3 prostate, 67.3%. Besides, the growth was 85.6% with SK-MEL-5 melanoma; 70.6% with UACC-62 melanoma; 67% in the assay with LOX IMVI melanoma; 60.3% with SK-MEL-28 melanoma; 103% in the assay with SK-MEL-2 melanoma; 70.3% with SN12C renal. The growth in the assay with UO-31 renal was 49.8%; in the assay on TK-10 renal it was 53.9%; with ACHN renal it was 38.1%; in the assay on A498 renal it was 26.5%; with MOLT-4 leukemia it was 92.3%.

As for `Cc1ccc(C(=O)c2sc3nc4c(cc3c2N)CCCC4)c(C)c1`, the growth was 29.8% with HCT-15 colon; 9.13% (active) with HT29 colon; -14.3% (active) with SNB-75 CNS; 51.5% in the assay with SNB-19 CNS; 21.2% in the assay on U251 CNS; 5.81% (active) with PC-3 prostate. Moreover, the growth in the assay with SK-MEL-5 melanoma is 24.6%; with UACC-62 melanoma, 24.3%; with LOX IMVI melanoma it was 30.6%; with SK-MEL-28 melanoma, 55%; with SK-MEL-2 melanoma it was -13.7% (active); with SN12C renal, 44.1%. Further, the growth in the assay with UO-31 renal is 30.8%; in the assay with ACHN renal, 46.4%; in the assay on CAKI-1 renal, 7.6% (active); in the assay on A498 renal, -10.8% (active); with CCRF-CEM leukemia, 6.69% (active); in the assay with MOLT-4 leukemia, 21.8%.

On to `COc1ccc(Cn2cc(COc3cc(/C=C/C(=O)c4cc(OC)c(OC)c(OC)c4)ccc3OC)nn2)cc1`, for which the growth in the assay with HCT-15 colon was 38.5%; with HT29 colon, 13%; with SNB-75 CNS it was 59.8%; with SNB-19 CNS it was 82.6%; in the assay on U251 CNS it was 44.6%; with PC-3 prostate it was 44.5%. Also, the growth with SK-MEL-5 melanoma is 80.2%; in the assay on UACC-62 melanoma, 70.1%; in the assay on LOX IMVI melanoma it was 36.4%; in the assay on SK-MEL-28 melanoma, 84.6%; in the assay on SK-MEL-2 melanoma, 87.1%; in the assay on SN12C renal, 51%. The growth with UO-31 renal was 37.8%; in the assay on ACHN renal it was 64.6%; in the assay with CAKI-1 renal, 17.5%; in the assay with A498 renal, 81.4%; in the assay with CCRF-CEM leukemia, 2.56% (active); in the assay on MOLT-4 leukemia, 82.3%.
